Test results: the supplement of paper PMC6555819

Experiments:
Assay in all cases: PBM binding z-score (relative to random genomic background probes); higher = stronger binding; sequences stand for … in GC…GCGATTGACAGCGTAGAATGAAGG
[1] = test system: FXR:RXRa (NR concentration 270 nM, RXRa partner concentration 90 nM)
Summary of the method: (§1)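 Ligand-free nuclear receptor dimers were applied to custom Agilent 4×180K protein-binding microarrays whose double-stranded probes carried direct-repeat seeds, single-nucleotide variants, half-site ablations and random human genomic background sequences in 34-nt variable regions. Incubation lasted 1 h. Binding z-scores were computed against the random background probes from regression-normalized fluorescence.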

[2] = test system: LXRa:RXRa (NR concentration 270 nM, RXRa partner concentration 90 nM)
Summary of the method: as §1

[3] = test system: LXRa homodimer (NR concentration 270 nM)
Summary of the method: as §1

[4] = test system: LXRb:RXRa (NR concentration 270 nM, RXRa partner concentration 90 nM)
Summary of the method: as §1

[5] = test system: LXRb homodimer (NR concentration 270 nM)
Summary of the method: as §1

[6] = test system: PPARa:RXRa (NR concentration 270 nM, RXRa partner concentration 90 nM)
Summary of the method: as §1

[7] = test system: PPARg:RXRa (NR concentration 180 nM, RXRa partner concentration 90 nM)
Summary of the method: as §1

[8] = test system: PPARg:RXRa 270nM:90nM, anti-RXR (NR concentration 270 nM, RXRa partner concentration 90 nM)
Summary of the method: as §1

[9] = test system: PPARg:RXRa 30nM:10nM, anti-RXR (NR concentration 30 nM, RXRa partner concentration 10 nM)
Summary of the method: as §1

[10] = test system: PPARg:RXRa 90nM:30nM, anti-RXR (NR concentration 90 nM, RXRa partner concentration 30 nM)
Summary of the method: as §1

[11] = test system: PPARg:RXRa DBDmut IVT, anti-RXR (DBD mutation: RXRa K156A/R161A, NR concentration 270 nM, RXRa partner concentration 90 nM)
Summary of the method: as §1

[12] = test system: PPARg:RXRa IVT, anti-PPARg (NR concentration 270 nM, RXRa partner concentration 90 nM)
Summary of the method: as §1

[13] = test system: PPARg DBDmut:RXRa IVT, anti-PPARg (DBD mutation: PPARg1 K132A/R137A, NR concentration 270 nM, RXRa partner concentration 90 nM)
Summary of the method: as §1

[14] = test system: PPARg DBDmut IVT, anti-PPARg (DBD mutation: PPARg1 K132A/R137A, NR concentration 270 nM)
Summary of the method: as §1

[15] = test system: PPARg homodimer (NR concentration 180 nM)
Summary of the method: as §1

[16] = test system: PXR:RXRa (NR concentration 270 nM, RXRa partner concentration 90 nM)
Summary of the method: as §1

[17] = test system: PXR homodimer (NR concentration 270 nM)
Summary of the method: as §1

[18] = test system: RARa:RXR (NR concentration 270 nM, RXRa partner concentration 90 nM)
Summary of the method: as §1

[19] = test system: RARa homodimer (NR concentration 270 nM)
Summary of the method: as §1

[20] = test system: RARb:RXRa (NR concentration 270 nM, RXRa partner concentration 90 nM)
Summary of the method: as §1

Sequence: CAAACTAGGTCAAGGACAAAGTCGGTTTGTGCCA
- PBM binding z-score [1]: 3.65
- PBM binding z-score [2]: 2.54
- PBM binding z-score [3]: 0.38
- PBM binding z-score [4]: 1.43
- PBM binding z-score [5]: 0.178
- PBM binding z-score [6]: 4.59
- PBM binding z-score [7]: 7.75
- PBM binding z-score [8]: 6.74
- PBM binding z-score [9]: 4.87
- PBM binding z-score [10]: 6.38
- PBM binding z-score [11]: 8.57
- PBM binding z-score [12]: 8.47
- PBM binding z-score [13]: 0.998
- PBM binding z-score [14]: 1.42
- PBM binding z-score [15]: 2.03
- PBM binding z-score [16]: 1.6
- PBM binding z-score [17]: 0.0226
- PBM binding z-score [18]: 1.91
- PBM binding z-score [19]: -0.478
- PBM binding z-score [20]: 4.15

Sequence: ACAATGAGGTTAAGATCAGGGAAACAGAATACAT
- PBM binding z-score [1]: 2.2
- PBM binding z-score [2]: 2.23
- PBM binding z-score [3]: 0.0608
- PBM binding z-score [4]: 1.85
- PBM binding z-score [5]: 0.674
- PBM binding z-score [6]: 3.04
- PBM binding z-score [7]: 2.06
- PBM binding z-score [8]: 1.68
- PBM binding z-score [9]: 0.802
- PBM binding z-score [10]: 1.24
- PBM binding z-score [11]: 1.93
- PBM binding z-score [12]: 1.78
- PBM binding z-score [13]: 1.53
- PBM binding z-score [14]: 1.8
- PBM binding z-score [15]: 1
- PBM binding z-score [16]: 1.35
- PBM binding z-score [17]: 0.672
- PBM binding z-score [18]: 1.97
- PBM binding z-score [19]: 1.24
- PBM binding z-score [20]: 1.95

Sequence: ACTAGCCGGCCAAGGGTCACTCAAGATTAGTCCG
- PBM binding z-score [1]: 2.41
- PBM binding z-score [2]: 2.53
- PBM binding z-score [3]: 0.141
- PBM binding z-score [4]: 2.59
- PBM binding z-score [5]: -0.832
- PBM binding z-score [6]: 3.81
- PBM binding z-score [7]: 5.6
- PBM binding z-score [8]: 5.62
- PBM binding z-score [9]: 3.35
- PBM binding z-score [10]: 5.18
- PBM binding z-score [11]: -0.188
- PBM binding z-score [12]: 2.25
- PBM binding z-score [13]: -0.122
- PBM binding z-score [14]: -1.13
- PBM binding z-score [15]: 0.922
- PBM binding z-score [16]: 3
- PBM binding z-score [17]: -0.135
- PBM binding z-score [18]: 3.82
- PBM binding z-score [19]: -0.211
- PBM binding z-score [20]: 3.41
